Source: PubChem (National Center for Advancing Translational Sciences (NCATS))
VDR inhibitor = Inhibitors of the vitamin D receptor (VDR): qHTS. 0.93% of 400,000 active. Potency, µM, for inactives: max response, negative = inhibition, most hits filed as inhibitors. Vitamin D3 receptor (Homo sapiens), P11473. VDR-SRC2-3 peptide fluorescence polarization, 2 h. AID 504847, 2011; note: % is set by controls: 0 for no effect and ±100 for the full control effect
Target sequence (P11473 whole entry, looked up): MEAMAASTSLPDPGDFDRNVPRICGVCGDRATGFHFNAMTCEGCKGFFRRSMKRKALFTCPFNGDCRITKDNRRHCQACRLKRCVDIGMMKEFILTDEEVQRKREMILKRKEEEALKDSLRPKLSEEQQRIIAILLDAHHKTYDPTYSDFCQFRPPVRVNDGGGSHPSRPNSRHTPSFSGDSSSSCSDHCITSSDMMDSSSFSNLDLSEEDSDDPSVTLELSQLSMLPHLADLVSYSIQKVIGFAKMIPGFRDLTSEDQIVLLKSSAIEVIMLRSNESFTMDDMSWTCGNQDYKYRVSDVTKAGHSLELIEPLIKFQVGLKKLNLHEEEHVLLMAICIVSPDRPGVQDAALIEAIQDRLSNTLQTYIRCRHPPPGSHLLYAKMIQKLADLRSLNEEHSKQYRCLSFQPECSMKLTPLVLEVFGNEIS
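Reagent solutions, kept cold and dark, are dispensed first; compounds are then pinned in at 23 nl, plates briefly spun, and incubated 2 h at ambient temperature. Inhibition of VDR–SRC2-3 peptide binding is read by fluorescence polarization.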
Sfp inh = qHTS Assay for Inhibitors of Bacillus subtilis Sfp phosphopantetheinyl transferase (PPTase); 3.5% of 310,000 active; Biochemical Sfp PPTase activity, qHTS; 4'-phosphopantetheinyl transferase ffp (Bacillus subtilis), Q9F4F7; Potency, µM, inactives show largest response in the series, negative = inhibition, most hits filed as inhibitors;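 note: the enzyme is Sfp with the accession as filed and its product quenches rhodamine fluorescence; 0% = enzyme reaction without inhibitor and -100% = no enzyme wells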
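Buffer: 50 mM Hepes-Na pH 7.6, 10 mM MgCl2, 0.01% Nonidet P-40, 0.01% BSA. Enzyme 15 nM, pre-exposed to compound 15 min; substrates then added and fluorescence change tracked over 30 min.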
Glioma ERSR ind = qHTS for Inducers of the Endoplasmic Reticulum Stress Response (ERSR) in Human Glioma: qHTS. 0.02% of 420,000 active. AID 602332, 2012. Potency, µM, for inactives: at the top dose activation, actives largely listed as activators. U87-MG GRP78 promoter luciferase reporter, 16 h; note: series mostly up to about 76 µM; % of control where 0% means no effect; nearly all actives have a fitted effect of over 35% in size
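ERSR induction read as luciferase luminescence (Bright-Glo, 10 min at room temperature) in stably transfected human U87-MG glioma cells exposed to compounds for 16 h, using GRP78 as sensor.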
G9a inh = qHTS Assay for Inhibitors of Histone Lysine Methyltransferase G9a | G9a H3K9 monomethylation, AlphaScreen, 2 h | 8.8% of 350,000 active | AID 504332, 2011 | Histone-lysine N-methyltransferase EHMT2 (Homo sapiens), Q96KQ7 | Potency, µM (top dose mostly 102 µM), inactives show at the top dose activity, negative = inhibition, most hits filed as inhibitors; note: % is set by controls: 0 for no effect and ±100 for the full control effect; nearly all actives have a fitted effect of over 75% in size
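G9a (20 nM) preincubated 15 min RT with compounds, then 500 nM biotinylated H3K9 peptide and 20 uM SAM added; 2 h RT reaction. Monomethyl-H3K9 product detected by AlphaScreen with anti-H3K9me1 antibody, streptavidin donor and anti-rabbit IgG acceptor beads.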
12-LOX inh = Primary qHTS assay for inhibitors of human arachidonate 12S-lipoxygenase (ALOX12): Round 2. Polyunsaturated fatty acid lipoxygenase ALOX12 (Homo sapiens), P18054. purified 12hLO, xylenol orange hydroperoxide absorbance. Potency, µM (titrated, usually from 108 µM), for inactives: at the highest dose activity change, negative = inhibition, actives largely listed as inhibitors. 1.1% of 580,000 active. AID 1671190, 2021; note: % is set by controls: 0 for no effect and ±100 for the full control effect
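Purified human 12hLO (150 nM final) in 25 mM Hepes, 0.01% Triton X-100, pH 7.0 was preincubated 15 min at room temperature with compound. Then 40 uM arachidonic acid was added, 30 min. Hydroperoxide was read by Fe-XO absorbance ratio 573/405 nm.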
* = called active by the depositor; ? = inconclusive; nt = not tested or not shown; [ ] = remark or other dose. The full list was thinned out, with hits kept by preference. Calls come from the whole dose curve; as a rule, active = well fitted curve in the direction sought with a large enough effect; inconclusive = small, poorly fitted or top-dose-only effect, or another doubt; inactive = no such curve, though single readings can be large; an effect the other way counts as inactive or inconclusive. Potency is the fitted concentration of half-maximal effect.

SMILES | VDR inhibitor | Sfp inh | Glioma ERSR ind | G9a inh | 12-LOX inh
Cn1c(=O)c2cn(S(=O)(=O)c3ccc4c(c3)CCCC4)nc2n(C)c1=O | nt | nt | nt | nt | 2.8%
C=CCNC(=O)c1ccc(C2SCC(=O)N2Cc2ccccc2)cc1 (stereo not given) | 7.9% | 1.9% | -0.5% | 50.1µM* | 0.0%
COc1ccc(CNC(=O)C(c2ccc(C)o2)N(C(=O)c2snc(C(N)=O)c2N)c2ccccc2OC)cc1 (stereo not given) | 5.3% | 1.0% | 1.4% | 50.1µM* | -9.8%
COC(=O)c1sc(N2C(=O)C(O)=C(C(=O)c3ccc(C)o3)C2c2cccs2)nc1C (stereo not given) | -14.9% | ? | 2.2% | 10µM* | nt
O=c1c2nnn(-c3ccc(F)cc3)c2ncn1Cc1nc(-c2ccccc2)no1 | nt | nt | nt | nt | -20.8%
Cc1cccc(NS(=O)(=O)c2cccc3nonc23)c1 | -16.8% | -15.0% | -5.0% | -6.0% | nt
c1ccc(C2(CNc3ccccn3)CCCC2)cc1 | -6.9% | 0.2% | 5.5% | 50.1µM* | -9.1%
COc1ccc(S(=O)(=O)N2CCCCC2)cc1NC(=S)Nc1ccccc1 | -6.4% | 4.5% | -2.1% | -4.4%[59 µM] | -28.3%
CS(=O)(=O)Nc1cccc(-c2cncnc2-n2ccnc2)c1 | -1.1% | -4.9% | -4.2% | -3.1%[0.501 µM] | ?
N#CCC(=O)c1c[nH]c2ccccc12 | nt | nt | nt | nt | 29.6%
O=C(NNC(=S)Nc1ccc(Br)cc1)c1ccccc1Br | ? | -11.1% | -0.9% | 7.94µM* | 493.8%
Nc1c(C(=O)Nc2ccc(Br)cc2)sc2nc(-c3ccco3)ccc12 | -21.5% | 10µM* | 11.8% | ? | ?
COc1ccc(/C=N/Nc2cc(N3CCCC3)nc(N3CCCC3)n2)cc1 | ? | 50.1µM* | -5.3% | 22.4µM* | ?
CCc1nc(N2CCN(C(=O)CN3CCOCC3)CC2)c(C#N)c2c1COC(C)(C)C2 | nt | nt | nt | nt | -4.6%
CCOc1cc(/C=C2/C(=N)N3C(=NC2=O)SN=C3S(=O)(=O)C(C)C)ccc1OC(=O)c1ccco1 | ? | -11.2% | -5.2% | 35.5µM* | ?
Nc1nnc(-c2ccccc2Cl)s1 | -7.4% | ? | 0.3% | 22.4µM* | ?
Cc1ccc2nc(-c3ccc(NC(=O)C4CCC(C)(C(=O)O)C4(C)C)cc3)sc2c1 (stereo not given) | nt | nt | nt | nt | -1.3%
CC1=C(C(=O)NCc2ccccc2)C(c2ccccc2)NC(=S)N1 (stereo not given) | nt | nt | nt | nt | -6.4%
CN(C)c1ccc(C=Cc2ccnc3c(O)cccc23)cc1 | nt | nt | -8.9% | nt | 11.2µM*
COc1ccc(C(=O)N/N=C(\C)c2ccc3c(c2)C2C=CCC2C(c2ccccc2)N3)cc1 (stereo not given) | -24.0% | 79.4µM* | -0.1% | 7.94µM* | nt
CC(=O)O/N=C1\C(=O)N(Cc2ccc(C)cc2)c2ccccc21 | ? | 5.9% | 0.7% | 50.1µM* | ?
Cc1ccc(C(=O)Nc2sccc2C#N)s1 | nt | nt | nt | nt | 50.1µM*
O=[N+]([O-])c1cc(/C=N/Nc2nc(N3CCCCC3)nc(N3CCCCC3)n2)ccc1O | -8.4% | 5.3% | -0.6% | ? | -6.8%
CCOC(=O)C(=CN=C(N)Nc1nc2ccccc2o1)C(=O)OCC | -0.1% | -9.3% | 6.1% | 1.1% | 5.0%
C=CCOc1c(Br)cc(/C=C2\SC(=Nc3ccccc3)NC2=O)cc1OC | -1.6% | 28.2% | 12.4% | 19.3% | -17.3%
SMILES | VDR inhibitor | Sfp inh | Glioma ERSR ind | G9a inh | 12-LOX inh
O=C(O)Cn1cc(C(=S)N2CCCCC2)c2ccccc21 | -24.1% | 22.4µM* | 1.6% | 10µM* | 39.8µM*
Cc1cc(C)c(S(=O)(=O)NCCS(=O)(=O)N2CCN(c3ccccc3)CC2)c(C)c1 | 6.3% | nt | -2.7% | -26.3%[59 µM] | -26.0%
CCn1nc(NC(=O)Cc2ccc(OC)cc2)c2cc3cccc(C)c3nc21 | -11.5% | 11.2% | -3.6% | 6.1% | 0.0%
CN(C(=O)CN1CCN(c2cc(-c3ccc(-c4ccccc4)cc3)ncn2)CC1)c1ccccc1 | nt | nt | -3.9% | nt | 44.7µM*
Cc1ccc(NC(=O)c2nc(S(=O)(=O)Cc3ccc(F)cc3)ncc2Cl)cc1C | -29.9% | nt | -10.1% | 7.3%[59 µM] | -8.2%
O=C(C(=O)N1CCN(C(=O)c2cc3ccccc3[nH]2)CC1)N1CCCC1 | nt | nt | nt | nt | 23.0%
COc1ccc(/C=C/C(=O)c2ccccc2O)cc1 | ? | ? | 4.9% | 44.7µM* | nt
